Assay results as given in PubChem BioAssay (Tox21).
Records with an inconclusive call do not appear. Active and inactive are the calls of the source. Unless noted, calls follow the shape of the dose curve; as a rule, active = well fitted curve in the direction sought with a large enough effect in the repeat runs; inconclusive = weak or mixed curves; inactive = no such curve, though single readings can be large; an effect the other way counts as inactive or inconclusive.

Tests used:
[1] = qHTS assay to identify small molecule agonists of the RXR signaling pathway - cell viability counter screen (AID 1159529);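 also: HEK 293T cells carrying an RXR-alpha UAS beta-lactamase reporter; series mostly up to about 77 µM; nearly all actives have a fitted effect of over 50% in size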
How it was run: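 Tox21 10K compounds were tested for cytotoxicity against GeneBLAzer RXR-alpha HEK 293T cells grown in 2% charcoal-stripped FBS. Exposure lasted 16 hr at 37 C, 5% CO2; viability read by CellTiter-Glo luminescence.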

[2] = qHTS assay to identify small molecule antagonists of the retinoid acid receptor (RAR) signaling pathway - cell viability counter screen (AID 1159551); also: nearly all actives have a fitted effect of over 35% in size
How it was run: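 Cells (C3RL4) are plated, incubated overnight, dosed with compound in DMSO, then given retinol at 1 uM final. After 6 h at 37 C, CellTiter-Glo is added and luminescence read following 30 min at room temperature.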

[3] = qHTS assay to identify small molecule antagonists of the retinoic acid receptor (RAR) signaling pathway (AID 1159552; also: nearly all actives have a fitted effect of over 50% in size)
How it was run: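 Overnight-plated C3RL4 reporter cells get compound, then retinol to 1 uM final; plates sit 6 hr at 37 C, 5% CO2. A luciferase reagent is added and light output recorded after 30 min at room temperature.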

[4] = qHTS assay to identify small molecule agonists of the retinoic acid receptor (RAR) signaling pathway (AID 1159553); also: potency is read from the fitted curve at half-maximal effect
How it was run: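 Seed C3RL4 reporter cells at 1,000 per well and incubate overnight at 37 C. Add compounds in DMSO, incubate 6 hr. Add luciferase reagent, wait 30 min at room temperature, read luminescence.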

[5] = qHTS assay to identify small molecule antagonists of the estrogen related receptor (ERR) signaling pathway from Tox21 library - cell viability counter screen (AID 1224834); also: nearly all actives have a fitted effect of over 30% in size; also: potency is read from the fitted curve at half-maximal effect
How it was run: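 ERR cells, 2,000/well; 6 h settle at 37 C/5% CO2; pin-tool compound transfer in DMSO; 17.5 h at 37 C; CellTiter-Fluor, 30 min; fluorescence intensity.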

[6] = target: Luciferin 4-monooxygenase (Photinus pyralis) (UniProt P08659); test: qHTS assay to identify small molecule inhibitors of firefly luciferase (AID 1224835); also: nearly all actives have a fitted effect of over 25% in size; also: potency is read from the fitted curve at half-maximal effect
Chain of Luciferin 4-monooxygenase (Photinus pyralis) (P08659 whole entry, looked up): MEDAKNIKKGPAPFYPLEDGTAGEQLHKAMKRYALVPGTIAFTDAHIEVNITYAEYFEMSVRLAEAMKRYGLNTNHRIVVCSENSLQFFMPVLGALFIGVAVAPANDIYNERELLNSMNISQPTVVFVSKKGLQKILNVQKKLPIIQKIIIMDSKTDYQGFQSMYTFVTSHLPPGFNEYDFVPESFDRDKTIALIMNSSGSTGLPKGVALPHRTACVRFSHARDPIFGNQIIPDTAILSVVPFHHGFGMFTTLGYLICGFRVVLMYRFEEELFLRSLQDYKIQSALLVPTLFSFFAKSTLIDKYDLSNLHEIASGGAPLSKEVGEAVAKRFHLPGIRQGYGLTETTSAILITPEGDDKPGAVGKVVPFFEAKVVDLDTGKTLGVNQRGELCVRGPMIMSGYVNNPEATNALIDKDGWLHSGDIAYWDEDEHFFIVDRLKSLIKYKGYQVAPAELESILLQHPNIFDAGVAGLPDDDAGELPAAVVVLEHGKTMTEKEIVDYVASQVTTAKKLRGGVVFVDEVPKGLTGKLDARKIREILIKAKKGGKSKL
How it was run: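 Inhibition of purified Photinus luciferase is measured by luminescence. Substrate levels (D-luciferin, ATP) sit at their KM values. Each compound is tested in a concentration series.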

[7] = qHTS assay to identify small molecule agonists of the constitutive androstane receptor (CAR) signaling pathway - cell viability counter screen (AID 1224836); also: series mostly up to about 92 µM; nearly all actives have a fitted effect of over 45% in size
How it was run: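 Fluorescence from CellTiter-Fluor indicates live cells after 23 h exposure. The human hepatoma line expresses hCAR and a CYP2B6-2.2kb reporter. Incubation medium contains 0.75 uM PK11195 (final).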

[8] = qHTS assay to identify small molecule antagonists of the constitutive androstane receptor (CAR) signaling pathway - cell viability counter screen (AID 1224837); also: nearly all actives have a fitted effect of over 45% in size; also: potency is read from the fitted curve at half-maximal effect
How it was run: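 Viability was measured with CellTiter-Fluor in a HepG2 line carrying stably transfected hCAR and a CYP2B6-2.2kb construct. Cells were exposed for 23 hr at 37 C to 15 compound concentrations with 50 nM CITCO as agonist.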

[9] = qHTS assay to identify small molecule antagonists of the estrogen related receptor signaling pathway with the pleiotropic PPARgamma coactivator (PGC) from Tox21 10K library - cell viability counter screen (AID 1224840; active = well fitted cell-killing curve with a large enough effect in the repeat runs, not every such curve was filed as active; also: nearly all actives have a fitted effect of over 40% in size)
How it was run: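 Multiplexed viability counter screen in the PGC/ERR cell line: cells treated with DMSO-dissolved compounds for 17.5 hours at 37 C, then viability measured as CellTiter-Fluor fluorescence.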

[10] = qHTS assay to identify small molecule agonists of the estrogen related receptor signaling pathway with the pleiotropic PPARgamma coactivator (PGC) from Tox21 10K library (AID 1224842); also: nearly all actives have a fitted effect of over 15% in size
How it was run: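 Luminescence from One-Glo (30 min, room temperature) measured after PGC/ERR cells had 18 h at 37 C with pinned compound (23 nL in DMSO). Cells had been seeded at 2,000 per well and pre-incubated 6 h.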

[11] = target: Nuclear receptor subfamily 1 group I member 3 (Homo sapiens) (UniProt Q14994); test: qHTS assay to identify small molecule antagonists of the constitutive androstane receptor (CAR) signaling pathway (AID 1224838);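 also: HepG2 cells stably expressing hCAR with CYP2B6 luciferase reporter stimulated by CITCO; nearly all actives have a fitted effect of over 40% in size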
Chain of Nuclear receptor subfamily 1 group I member 3 (Homo sapiens) (Q14994 whole entry, looked up): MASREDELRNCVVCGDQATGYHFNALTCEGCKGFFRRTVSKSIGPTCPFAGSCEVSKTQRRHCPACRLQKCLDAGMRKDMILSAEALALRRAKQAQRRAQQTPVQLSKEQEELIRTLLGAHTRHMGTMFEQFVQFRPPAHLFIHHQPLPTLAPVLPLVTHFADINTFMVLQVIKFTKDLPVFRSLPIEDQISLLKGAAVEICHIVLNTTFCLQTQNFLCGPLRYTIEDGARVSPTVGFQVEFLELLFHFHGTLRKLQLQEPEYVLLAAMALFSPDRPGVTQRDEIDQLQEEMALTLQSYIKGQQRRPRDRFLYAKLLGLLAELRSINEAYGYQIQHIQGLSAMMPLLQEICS
How it was run: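 Antagonist mode used CITCO at a final 50 nM to activate CAR in human hepatoma HepG2 cells carrying stable hCAR and a 2.2 kb CYP2B6 promoter-luciferase construct. Compounds were tested at 15 concentrations over 24 h, with luminescence as the end point.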

[12] = target: Nuclear receptor subfamily 1 group I member 3 (Homo sapiens) (UniProt Q14994); test: qHTS assay to identify small molecule agonists of the constitutive androstane receptor (CAR) signaling pathway (AID 1224839); also: nearly all actives have a fitted effect of over 15% in size; also: potency is read from the fitted curve at half-maximal effect
How it was run: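 Stable hCAR/CYP2B6-2.2kb HepG2 line in DMEM with 10% FBS; compounds (15 concentrations) and 0.75 uM PK11195 final, 24 h at 37 C/5% CO2, then ONE-Glo luminescence after 30 min.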

[13] = qHTS assay to identify small molecule antagonists of the estrogen related receptor signaling pathway with the pleiotropic PPARgamma coactivator (PGC) from Tox21 10K library (AID 1224841; call rule not given here; also: actives are mostly falling curves and most rising ones were filed inactive; nearly all actives have a fitted effect of over 50% in size; also: potency is read from the fitted curve at half-maximal effect)
How it was run: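 Steps: plate 2,000 PGC/ERR cells per well; incubate 6 h at 37 C with 5% CO2; transfer compounds from DMSO stocks by pin tool; incubate 18 h at 37 C; add One-Glo; measure luminescence 30 min later.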

[14] = qHTS assay to identify small molecule antagonists of the estrogen related receptor (ERR) signaling pathway - cell viability counter screen (AID 1224818); also: series mostly up to about 46 µM
How it was run: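 ERR cells, 2,000/well; 6 h settle at 37 C/5% CO2; compound pin transfer (DMSO); 17.5 h at 37 C; CellTiter-Fluor, 30 min, fluorescence read.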

[15] = qHTS assay to identify small molecule antagonists of the estrogen related receptor (ERR) signaling pathway (AID 1224819; also: series mostly up to about 46 µM; nearly all actives have a fitted effect of over 50% in size)
How it was run: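 qHTS in ERR cells, 2,000/well, 1536 format. Cpd (DMSO) added after 6 h settle, 18 h 37 C. One-Glo luminescence, 30 min RT.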

[16] = qHTS assay to identify small molecule agonists of the estrogen related receptor (ERR) signaling pathway (AID 1224820)
How it was run: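 After 6 h plating (2,000 cells/well) and 18 h compound treatment at 37 C, ERR cells were lysed with One-Glo and luminescence read after 30 min at room temperature.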

[17] = tested on: estrogen-related receptor alpha (ERRalpha) with PGC-1alpha coactivator, human; test: qHTS assay to identify small molecule antagonists of the estrogen related receptor signaling pathway with the pleiotropic PPARgamma coactivator (PGC) (AID 1224821; calls by dose curve)
How it was run: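 Luminescence from One-Glo luciferase reagent (30 min, room temperature) measured after 18 h compound treatment at 37 °C. Cells carry the PGC/ERR reporter and were seeded 6 h prior to dosing.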

[18] = qHTS assay to identify small molecule antagonists of the estrogen related receptor signaling pathway with the pleiotropic PPARgamma coactivator (PGC) cell viability counter screen (AID 1224822;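 also: series mostly up to about 46 µM; viability read after 17.5 h compound exposure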)
How it was run: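 Multiplexed viability counter screen run in PGC/ERR cells treated with compounds for 17.5 h at 37 C; live-cell protease signal measured by CellTiter-Fluor fluorescence.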

[19] = qHTS assay to identify small molecule agonists of the estrogen related receptor signaling pathway with the pleiotropic PPARgamma coactivator (PGC) (AID 1224823)
How it was run: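 Luminescence from One-Glo reagent (30 min, room temperature) was read after 18 h compound treatment at 37 C of PGC/ERR cells plated 6 h beforehand; compounds delivered in DMSO by pin tool.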

Measured: Potency

CC(O)CN (centres undefined)
inactive: [1] | [2] | [3] | [4] | [5] | [6] | [7] | [8] | [9] | [10]

O=C(O)c1cc(C(=O)O)c(C(=O)O)cc1C(=O)O
not listed: [4] | [13] | [14] | [15] | [16] | [17] | [18] | [19]
inactive: all other assays above

O=C1c2ccccc2C(=O)c2c1ccc(O)c2O
active: [6] 34.7 µM
inactive: [1] | [2] | [3] | [4] | [7] | [8] | [11] | [12] | [9]

O=C(N[C@@H](Cc1ccccc1)[C@@H](O)C(=O)N1C[C@@H](O)[C@@H](O)C1)c1cc2cc(Cl)ccc2[nH]1
active: [13] 54.5 µM
inactive: [1] | [2] | [3] | [4] | [6] | [7] | [8] | [10]

O=C(O)c1cccnc1Nc1cccc(C(F)(F)F)c1
active: [6] 19.5 µM
not listed: [4] | [12] | [13]
inactive: all other assays above

CCC(C)C1N=C(C)C(C)S1 (centres undefined)
inactive: [1] | [2] | [3] | [4] | [5] | [6] | [7] | [8] | [9] | [10]

O=C1c2ccccc2C(=O)C1c1ccc2ccccc2n1
active: [4] 0.108 µM | [6] 0.111 µM | [12] 6.05 µM
inactive: [1] | [2] | [3] | [7] | [8] | [9]

CCCCCCCCS
inactive: [1] | [2] | [3] | [4] | [5] | [6] | [7] | [8] | [9]

CCC[Si](OC)(OC)OC
inactive: [1] | [2] | [3] | [4] | [5] | [6] | [7] | [8] | [9] | [10]

O=C(OCCCCCOC(=O)c1ccccc1)c1ccccc1
not listed: [4] | [12] | [14] | [15] | [16] | [17] | [18] | [19]
inactive: all other assays above

Cc1c(Cl)cccc1[N+](=O)[O-]
inactive: [1] | [2] | [3] | [4] | [5] | [6] | [7] | [8] | [9]

Cc1cc(N)n(-c2ccccc2)n1
inactive: [1] | [2] | [3] | [5] | [6] | [7] | [8] | [11] | [9] | [10]

O=C(O)c1ccc2cc(O)ccc2c1
inactive: [1] | [2] | [3] | [5] | [7] | [8] | [11] | [12] | [9]
active: [6] 62.4 µM

C=CCCC
inactive: [1] | [2] | [3] | [4] | [5] | [6] | [7] | [8] | [9]

N#C[C@@H]1CC(F)(F)CN1C(=O)CNC1CC2CCC(C1)N2c1ncccn1 (some centres undefined)
not listed: [11] | [12] | [14] | [15] | [16] | [17] | [18] | [19]
inactive: all other assays above

CC(=O)Oc1cccc2c1C(=O)c1c(OC(C)=O)cc(C(=O)O)cc1C2=O
inactive: [1] | [2] | [3] | [4] | [6] | [11] | [12] | [9] | [10]
active: [5] 29.8 µM | [13] 21.1 µM

CC(=O)Nc1cccc(N)c1
inactive: [1] | [2] | [3] | [4] | [5] | [6] | [7] | [8] | [9] | [10]

CC(C)C/C=C(\C=O)c1ccccc1
not listed: [5] | [12] | [14] | [15] | [16] | [17] | [18] | [19]
inactive: all other assays above

CC(C)CCCCCOC(=O)CS
inactive: [1] | [2] | [3] | [5] | [6] | [7] | [8] | [11] | [12] | [9]

O=C(C1CCCCC1)N1CC(=O)N2CCCc3ccccc3C2C1 (centres undefined)
inactive: [1] | [2] | [3] | [4] | [6] | [7] | [8] | [9]

O=C(OCCOCCOCCOC(=O)c1ccccc1)c1ccccc1
inactive: [1] | [2] | [3] | [5] | [6] | [7] | [8] | [11] | [12] | [9]

CC(C)(Cc1c[nH]c2ccccc12)NCC(O)COc1ccccc1C#N (centres undefined)
inactive: [1] | [2] | [3] | [4] | [6] | [7] | [8] | [9] | [10]

CCOc1cc(OCC)c(C(C)=O)cc1OCC
inactive: [1] | [2] | [3] | [4] | [6] | [11] | [10]
active: [5] 30.1 µM | [8] 26.8 µM | [12] 23.9 µM

O=C(O)c1ccncc1
inactive: [1] | [2] | [3] | [4] | [5] | [9] | [10]
active: [6] 73 µM

C1CCN(CN2CCCCC2)CC1
inactive: [1] | [2] | [5] | [6] | [7] | [8] | [11] | [12] | [9]

CC1(C)CC(=O)CC(C)(C)N1
inactive: [1] | [2] | [5] | [6] | [7] | [8] | [9]

Cc1ccc(NC=O)c(C)c1
inactive: [1] | [2] | [5] | [6] | [7] | [8] | [9]
